According to PubChem BioAssay (NCI):
Compounds without any hit were thinned out: in the full panel of roughly 83,000, 20% have a hit.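 Cells were grown in 96-well plates and exposed to the test compound at a single concentration for 48 hours; results are reported as percent growth, with values below 10 considered active.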 Values without a mark were called inactive. Activity calls are given as the source filed them.

What was measured:
Experiment in all cases: NCI-60 one-dose screen, 48 h (100 = growth as untreated, 0 = no growth, -100 = all killed)
HCT-15 colon = tested on: HCT-15 colon
HT29 colon = tested on: HT29 colon
SNB-75 CNS = tested on: SNB-75 CNS
SNB-19 CNS = tested on: SNB-19 CNS
U251 CNS = details: 10 µM unless noted
PC-3 prostate = tested on: PC-3 prostate
SK-MEL-5 melanoma = tested on: SK-MEL-5 melanoma
UACC-62 melanoma = tested on: UACC-62 melanoma
LOX IMVI melanoma = tested on: LOX IMVI melanoma
SK-MEL-28 melanoma = tested on: SK-MEL-28 melanoma

O=C1c2ccccc2C(=O)c2sc(Nc3ccc(Cl)cc3)nc21
growth (HCT-15 colon; 10 µM unless noted): -68.7% (active) | growth (HT29 colon; 10 µM unless noted): 92.5% | growth (SNB-75 CNS; 10 µM unless noted): 33.1% | growth (SNB-19 CNS; 10 µM unless noted): 79.5% | growth (U251 CNS): 4.35% (active) | growth (PC-3 prostate; 10 µM unless noted): 2.24% (active) | growth (SK-MEL-5 melanoma; 10 µM unless noted): 13% | growth (UACC-62 melanoma; 10 µM unless noted): 18.4% | growth (LOX IMVI melanoma; 10 µM unless noted): -85.8% (active) | growth (SK-MEL-28 melanoma; 10 µM unless noted): -9.35% (active)

O=C(Nc1cccc(Br)c1)Oc1cccc2cccnc12
growth (HCT-15 colon; 10 µM): 94.1% | growth (HCT-15 colon; 100 µM): 5.53% (active) | growth (HT29 colon; 10 µM): 92.1% | growth (HT29 colon; 100 µM): 57.8% | growth (SNB-75 CNS; 10 µM): 83.4% | growth (SNB-75 CNS; 100 µM): 41.6% | growth (SNB-19 CNS; 10 µM): 100% | growth (SNB-19 CNS; 100 µM): 48.7% | growth (U251 CNS): 21.1% [100 µM] | growth (PC-3 prostate; 10 µM): 92.9% | growth (PC-3 prostate; 100 µM): 11.7% | growth (SK-MEL-5 melanoma; 10 µM): 101% | growth (SK-MEL-5 melanoma; 100 µM): 2.15% (active) | growth (UACC-62 melanoma; 10 µM): 97.5% | growth (UACC-62 melanoma; 100 µM): 11.7% | growth (LOX IMVI melanoma; 10 µM): 102% | growth (LOX IMVI melanoma; 100 µM): -3.16% (active) | growth (SK-MEL-28 melanoma; 10 µM): 105% | growth (SK-MEL-28 melanoma; 100 µM): 48.2%

OC(CNc1ccnc2cc(Cl)ccc12)CNc1ccnc2cc(Cl)ccc12
growth (HCT-15 colon; 10 µM unless noted): 97% | growth (HT29 colon; 10 µM unless noted): 7.67% (active) | growth (SNB-75 CNS; 10 µM unless noted): 31.8% | growth (SNB-19 CNS; 10 µM unless noted): 41.3% | growth (U251 CNS): 3.22% (active) | growth (PC-3 prostate; 10 µM unless noted): 69.7% | growth (SK-MEL-5 melanoma; 10 µM unless noted): 53.7% | growth (UACC-62 melanoma; 10 µM unless noted): 88.3% | growth (LOX IMVI melanoma; 10 µM unless noted): -79.2% (active) | growth (SK-MEL-28 melanoma; 10 µM unless noted): -82.7% (active)

O=C1N[C@H]2[C@H](CS[C@H]2CCCCC(=O)N(CCP(c2ccccc2)c2ccccc2)CCP(c2ccccc2)c2ccccc2)N1
growth (HCT-15 colon; 10 µM unless noted): 78.6% | growth (HT29 colon; 10 µM unless noted): 59.3% | growth (SNB-75 CNS; 10 µM unless noted): 104% | growth (SNB-19 CNS; 10 µM unless noted): 75.7% | growth (U251 CNS): 50.8% | growth (PC-3 prostate; 10 µM unless noted): 71.7% | growth (SK-MEL-5 melanoma; 10 µM unless noted): 87.8% | growth (UACC-62 melanoma; 10 µM unless noted): 88.3% | growth (LOX IMVI melanoma; 10 µM unless noted): 76% | growth (SK-MEL-28 melanoma; 10 µM unless noted): 99.7%

COC(=O)[C@@]12OC[C@]34[C@H]([C@@H](O)[C@@H]1O)[C@@]1(C)[C@H](O)C(=O)C=C(C)[C@@H]1C[C@H]3OC(=O)C(OC(C)=O)[C@@H]24 (some centres not stated)
growth (HCT-15 colon; 10 µM unless noted): -27.3% (active) | growth (HT29 colon; 10 µM unless noted): 6.8% (active) | growth (SNB-75 CNS; 10 µM unless noted): -80.1% (active) | growth (SNB-19 CNS; 10 µM unless noted): -18.8% (active) | growth (U251 CNS): -31.4% (active) | growth (PC-3 prostate; 10 µM unless noted): -51% (active) | growth (SK-MEL-5 melanoma; 10 µM unless noted): -76.9% (active) | growth (UACC-62 melanoma; 10 µM unless noted): -88.8% (active) | growth (LOX IMVI melanoma; 10 µM unless noted): -84.1% (active) | growth (SK-MEL-28 melanoma; 10 µM unless noted): -51.5% (active)

CNC(=O)N/N=C/c1ccc([N+](=O)[O-])o1
growth (HCT-15 colon; 10 µM unless noted): 107% | growth (HT29 colon; 10 µM unless noted): 102% | growth (SNB-75 CNS; 10 µM unless noted): 114% | growth (SNB-19 CNS; 10 µM unless noted): 94.9% | growth (U251 CNS): 96.9% | growth (PC-3 prostate; 10 µM unless noted): 92.7% | growth (SK-MEL-5 melanoma; 10 µM unless noted): 98.6% | growth (UACC-62 melanoma; 10 µM unless noted): 88.9% | growth (LOX IMVI melanoma; 10 µM unless noted): 89.1% | growth (SK-MEL-28 melanoma; 10 µM unless noted): 111%

NC(=S)N/N=C\c1nccc2c(C(F)(F)C(F)(F)C(F)(F)F)cccc12
growth (HCT-15 colon; 10 µM unless noted): 28.2% | growth (HT29 colon; 10 µM unless noted): 8.84% (active) | growth (SNB-75 CNS; 10 µM unless noted): 20.2% | growth (SNB-19 CNS; 10 µM unless noted): 21.8% | growth (U251 CNS): -9.91% (active) | growth (PC-3 prostate; 10 µM unless noted): 9.51% (active) | growth (SK-MEL-5 melanoma; 10 µM unless noted): -54.7% (active) | growth (UACC-62 melanoma; 10 µM unless noted): -39.8% (active) | growth (LOX IMVI melanoma; 10 µM unless noted): 4.13% (active) | growth (SK-MEL-28 melanoma; 10 µM unless noted): 25.2%

S=C(NCCNC(=S)[S][Sn]([c]1ccccc1)([c]1ccccc1)[c]1ccccc1)[S][Sn]([c]1ccccc1)([c]1ccccc1)[c]1ccccc1
growth (HCT-15 colon; 10 µM unless noted): -73.8% (active) | growth (HT29 colon; 10 µM unless noted): -93.1% (active) | growth (SNB-75 CNS; 10 µM unless noted): -60.8% (active) | growth (SNB-19 CNS; 10 µM unless noted): -92.8% (active) | growth (U251 CNS): -100% (active) | growth (PC-3 prostate; 10 µM unless noted): -82.5% (active) | growth (SK-MEL-5 melanoma; 10 µM unless noted): -100% (active) | growth (UACC-62 melanoma; 10 µM unless noted): -64.1% (active) | growth (LOX IMVI melanoma; 10 µM unless noted): -86.5% (active) | growth (SK-MEL-28 melanoma; 10 µM unless noted): -98.8% (active)

COc1ccc(-c2cscc2N)cc1
growth (HCT-15 colon; 10 µM): 63.1% | growth (HCT-15 colon; 100 µM): 63.9% | growth (HT29 colon; 10 µM): 97.7% | growth (HT29 colon; 100 µM): 52% | growth (SNB-75 CNS; 10 µM): 88.8% | growth (SNB-75 CNS; 100 µM): 51.9% | growth (SNB-19 CNS; 10 µM): 82.9% | growth (SNB-19 CNS; 100 µM): 57.6% | growth (U251 CNS): 38.5% [100 µM] | growth (PC-3 prostate; 10 µM): 98.4% | growth (PC-3 prostate; 100 µM): 41.4% | growth (SK-MEL-5 melanoma; 10 µM): 48.8% | growth (SK-MEL-5 melanoma; 100 µM): 33.1% | growth (UACC-62 melanoma; 10 µM): 43.4% | growth (UACC-62 melanoma; 100 µM): -9.3% (active) | growth (LOX IMVI melanoma; 10 µM unless noted): 45.7% | growth (SK-MEL-28 melanoma; 10 µM): 96.4% | growth (SK-MEL-28 melanoma; 100 µM): 51.4%
